Results: PubChem BioAssay AID489037 (National Center for Advancing Translational Sciences (NCATS), 2010)
Inconclusive results are not listed. Active and inactive are the calls of the source. The call rests on the fitted dose curve; in most records, active means well fitted inhibition curve with a large enough effect; inconclusive means small, poorly fitted or top-dose-only effect, or effect the other way; inactive means no such curve, though single readings can be large or run the other way.

Biological target: Nuclear receptor ROR-gamma (Mus musculus) (UniProt P51450)
Sequence (P51450 whole entry, looked up): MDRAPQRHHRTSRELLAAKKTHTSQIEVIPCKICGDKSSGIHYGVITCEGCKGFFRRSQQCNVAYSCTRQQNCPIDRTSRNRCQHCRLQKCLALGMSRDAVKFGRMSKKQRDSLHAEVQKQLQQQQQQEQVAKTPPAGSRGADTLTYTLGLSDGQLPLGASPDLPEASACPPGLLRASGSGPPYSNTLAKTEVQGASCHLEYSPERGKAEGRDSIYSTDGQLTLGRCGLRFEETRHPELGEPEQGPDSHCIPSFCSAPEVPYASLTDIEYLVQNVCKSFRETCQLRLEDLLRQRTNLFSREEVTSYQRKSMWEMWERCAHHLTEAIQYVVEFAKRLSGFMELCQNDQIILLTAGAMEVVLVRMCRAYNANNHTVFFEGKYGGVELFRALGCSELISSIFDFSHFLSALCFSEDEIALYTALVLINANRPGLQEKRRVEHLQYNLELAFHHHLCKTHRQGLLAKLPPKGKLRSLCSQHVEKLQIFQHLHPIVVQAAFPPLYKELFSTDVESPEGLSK
Experiment: Secondary confirmation assay for inhibitors of ROR gamma transcriptional activity
Conditions: Drosophila S2 Gal4-RORgamma UAS-luciferase reporter, 20 h
Source text: NIH Molecular Libraries Probe Production Network [MLPCN] NIH Chemical Genomics Center [NCGC] MLPCN Grant: R03 DA026211-01 Assay Provider: Dan Littman, New York University Keywords: NIH Roadmap, MLPCN, MLI, MLSMR, qHTS, NCGC, qHTS, nuclear hormone receptor, retinoic acid-related orphan receptor, ROR gamma Assay Overview: The retinoic acid-related orphan receptor (ROR) gamma is a transcription factor that has a central role in the differentiation of Th17 cells, a subset of T helper cells that secrete the inflammatory cytokines IL-17, IL-17F, and IL-22. Th17 cells have been implicated in graft versus host disease, autoimmune disease and asthma. ROR gamma is induced in naive T helper cells in the presence of TGF-beta combined with IL-6, IL-21, or IL-23, and thereafter directs the expression of the Th17 lineage cytokines. To study the mechanism of action of ROR gamma, an insect cell-based assay was screened. […] Small molecule inhibitors of ROR gamma activity are detected by a decrease in luciferase reporter activity.
Assay Protocol Summary: For screening, 600 cells in 4 uL/well were dispensed into white solid 1536-well plates (Grenier) using a solenoid-based dispenser. […] After addition of 1.5 uL Photinus luciferase detection reagent, the plates were incubated 10 min at ambient temperature and then read by an ViewLux (Perkin Elmer) to detect luminescence. […]

Row | SMILES | Potency
1 | CC1OC(O[C@@H]2C(O)CC(O[C@@H]3C(O)C[C@@H](OC4CC[C@@]5(C)C6CC[C@]7(C)C(C8=CC(=O)OC8)C(O)C[C@@]7(O)[C@H]6CC[C@@H]5C4)OC3C)OC2C)CC(O)C1O (some centres not stated) | 4070 nM (active)
2 | CO[C@H]1[C@@H](O)CC(OC2[C@@H](O)CC(OC3[C@@H](O)C[C@H](OC4CC[C@@]5(C)C(CCC6C5CC(O)[C@]5(C)[C@H](C7=CC(=O)OC7)CCC65O)C4)O[C@@H]3C)O[C@@H]2C)O[C@@H]1C (some centres not stated) | 1820 nM (active)
